Laboratory results: the supplement of paper PMC10849652
About 8,800 targets were measured; listed, in parts, are those with a hit and a random draw of the rest. About 0.5% of all pairs of compound and target were hits. A number with no mark means an inactive call.

Assays:
Assay in all cases: log2 fold change, soluble protein after heating vs DMSO (PISA); higher = thermal stabilisation; K562 lysate, 10 uM; active = over 0.2 and 3.5 SD of the protein, either way, in both replicates (recomputed)
alvocidib = compound: CN1CC[C@H](c2c(O)cc(O)c3c(=O)cc(-c4ccccc4Cl)oc23)[C@H](O)C1 [alvocidib]
In short: (§1)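 To prepare the extract, K562 pellets were dounce-homogenised in PBS pH 7.4 with 1 mM MgCl2, giving crude material at 1 mg/mL protein. This was treated with 10 μM compound for 30 min, then heated in aliquots for 3 min over 48°C-58°C before pooling and addition of NP-40 to 0.5% at 4°C. Centrifugation at 21,000xg for 90 min left soluble protein in the supernatant, which TMTpro 16plex LC-MS/MS quantified with equalised channel sums. Results are log-two fold changes in thermal stability compared with solvent controls, from duplicates.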

Tubastatin A = compound: CN1CCc2c(c3ccccc3n2Cc2ccc(C(=O)NO)cc2)C1 [Tubastatin A]
In short: as §1

[1] = compound: CNC(=O)C1=CC=CC=C1NC2=NC(=NC=C2Cl)NC3=C(C=C(C=C3)N4CCOCC4)OC
In short: as §1

defactinib = compound: CNC(=O)c1ccc(Nc2ncc(C(F)(F)F)c(NCc3nccnc3N(C)S(C)(=O)=O)n2)cc1 [defactinib]
In short: as §1

[2] = compound: CNc1nc(-c2ccc3c(N)n[nH]c3c2)cc(N2C[C@@H](C(=O)NC3CCCCC3)CC[C@H]2C)n1
In short: as §1

encorafenib = compound: COC(=O)N[C@@H](C)CNc1nccc(-c2cn(C(C)C)nc2-c2cc(Cl)cc(NS(C)(=O)=O)c2F)n1 [encorafenib]
In short: as §1

[3] = compound: COC(=O)[C@H](CCSC)NC(=O)C1=C(C=C(C=C1)NC[C@H](CS)N)C2=CC=CC=C2
In short: as §1

alisertib = compound: COc1cc(Nc2ncc3c(n2)-c2ccc(Cl)cc2C(c2c(F)cccc2OC)=NC3)ccc1C(=O)O [alisertib]
In short: as §1

[4] = compound: COc1cc2nc(-c3cc(F)ccc3O)nc(N[C@@H]3CNC[C@H]3C(C)(C)O)c2cc1OC
In short: as §1

gefitinib = compound: COc1cc2ncnc(Nc3ccc(F)c(Cl)c3)c2cc1OCCCN1CCOCC1 [gefitinib]
In short: as §1

Sequence of UniProt Q08AE8 (Q08AE8 whole entry, looked up): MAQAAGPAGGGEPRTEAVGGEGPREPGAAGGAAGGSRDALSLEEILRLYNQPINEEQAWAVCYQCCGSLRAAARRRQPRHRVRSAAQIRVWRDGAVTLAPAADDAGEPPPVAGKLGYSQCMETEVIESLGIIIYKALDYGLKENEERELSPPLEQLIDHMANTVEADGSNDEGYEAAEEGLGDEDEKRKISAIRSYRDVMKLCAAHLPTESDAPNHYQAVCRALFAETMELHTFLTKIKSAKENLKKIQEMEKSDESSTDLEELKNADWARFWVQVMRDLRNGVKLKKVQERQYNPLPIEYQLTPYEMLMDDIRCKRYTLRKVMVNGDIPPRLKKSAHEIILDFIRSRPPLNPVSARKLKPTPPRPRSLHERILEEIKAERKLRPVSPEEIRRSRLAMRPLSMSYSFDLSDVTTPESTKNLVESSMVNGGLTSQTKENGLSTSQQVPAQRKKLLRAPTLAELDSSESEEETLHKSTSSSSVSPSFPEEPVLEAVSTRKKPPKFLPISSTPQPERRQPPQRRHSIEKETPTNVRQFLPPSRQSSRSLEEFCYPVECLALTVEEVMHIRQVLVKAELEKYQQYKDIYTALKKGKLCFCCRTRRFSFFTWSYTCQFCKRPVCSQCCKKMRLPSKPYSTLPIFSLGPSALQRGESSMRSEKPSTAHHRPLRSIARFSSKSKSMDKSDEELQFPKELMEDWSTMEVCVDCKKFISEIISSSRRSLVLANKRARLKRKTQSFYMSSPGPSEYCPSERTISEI
Sequence of UniProt Q8WVK7 (Q8WVK7 whole entry, looked up): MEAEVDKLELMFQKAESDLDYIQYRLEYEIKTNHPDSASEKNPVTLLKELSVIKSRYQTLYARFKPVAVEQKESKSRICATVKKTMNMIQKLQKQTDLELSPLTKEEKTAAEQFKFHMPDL
Sequence of UniProt O15198 (O15198 whole entry, looked up): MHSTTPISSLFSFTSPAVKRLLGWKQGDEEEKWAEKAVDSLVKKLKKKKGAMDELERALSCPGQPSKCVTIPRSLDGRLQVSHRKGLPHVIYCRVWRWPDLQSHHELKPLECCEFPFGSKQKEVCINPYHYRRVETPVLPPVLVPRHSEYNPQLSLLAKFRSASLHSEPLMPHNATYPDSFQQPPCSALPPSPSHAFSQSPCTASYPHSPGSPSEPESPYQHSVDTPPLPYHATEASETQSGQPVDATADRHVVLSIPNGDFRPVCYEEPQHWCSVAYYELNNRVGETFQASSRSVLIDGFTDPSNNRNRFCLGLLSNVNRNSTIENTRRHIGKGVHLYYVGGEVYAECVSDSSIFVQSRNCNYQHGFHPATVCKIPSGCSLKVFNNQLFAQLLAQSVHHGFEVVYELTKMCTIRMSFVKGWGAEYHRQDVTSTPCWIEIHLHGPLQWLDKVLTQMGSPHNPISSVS
Sequence of UniProt O43808 (O43808 whole entry, looked up): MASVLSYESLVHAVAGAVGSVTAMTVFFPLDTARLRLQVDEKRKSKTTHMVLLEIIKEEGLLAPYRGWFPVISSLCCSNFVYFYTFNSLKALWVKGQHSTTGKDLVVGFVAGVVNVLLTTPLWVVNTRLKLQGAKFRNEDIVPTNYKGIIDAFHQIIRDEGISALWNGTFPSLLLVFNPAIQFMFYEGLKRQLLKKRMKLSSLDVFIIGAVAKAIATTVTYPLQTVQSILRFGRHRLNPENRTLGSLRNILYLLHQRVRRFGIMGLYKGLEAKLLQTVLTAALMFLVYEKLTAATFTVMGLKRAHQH
Sequence of UniProt Q6KCM7 (Q6KCM7 whole entry, looked up): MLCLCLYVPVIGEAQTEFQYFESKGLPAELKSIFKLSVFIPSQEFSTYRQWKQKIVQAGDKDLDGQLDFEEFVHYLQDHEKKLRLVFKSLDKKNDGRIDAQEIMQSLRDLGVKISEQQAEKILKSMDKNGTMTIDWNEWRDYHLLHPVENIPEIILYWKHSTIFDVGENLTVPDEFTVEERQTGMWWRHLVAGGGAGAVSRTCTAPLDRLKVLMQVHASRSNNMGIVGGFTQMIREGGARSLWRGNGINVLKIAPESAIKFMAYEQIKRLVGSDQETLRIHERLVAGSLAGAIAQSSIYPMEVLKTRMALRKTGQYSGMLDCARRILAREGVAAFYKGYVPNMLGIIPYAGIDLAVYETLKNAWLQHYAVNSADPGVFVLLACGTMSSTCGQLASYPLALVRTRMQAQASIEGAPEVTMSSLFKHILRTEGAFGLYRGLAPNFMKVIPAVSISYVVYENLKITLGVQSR
Sequence of UniProt Q96JI7 (Q96JI7 whole entry, looked up): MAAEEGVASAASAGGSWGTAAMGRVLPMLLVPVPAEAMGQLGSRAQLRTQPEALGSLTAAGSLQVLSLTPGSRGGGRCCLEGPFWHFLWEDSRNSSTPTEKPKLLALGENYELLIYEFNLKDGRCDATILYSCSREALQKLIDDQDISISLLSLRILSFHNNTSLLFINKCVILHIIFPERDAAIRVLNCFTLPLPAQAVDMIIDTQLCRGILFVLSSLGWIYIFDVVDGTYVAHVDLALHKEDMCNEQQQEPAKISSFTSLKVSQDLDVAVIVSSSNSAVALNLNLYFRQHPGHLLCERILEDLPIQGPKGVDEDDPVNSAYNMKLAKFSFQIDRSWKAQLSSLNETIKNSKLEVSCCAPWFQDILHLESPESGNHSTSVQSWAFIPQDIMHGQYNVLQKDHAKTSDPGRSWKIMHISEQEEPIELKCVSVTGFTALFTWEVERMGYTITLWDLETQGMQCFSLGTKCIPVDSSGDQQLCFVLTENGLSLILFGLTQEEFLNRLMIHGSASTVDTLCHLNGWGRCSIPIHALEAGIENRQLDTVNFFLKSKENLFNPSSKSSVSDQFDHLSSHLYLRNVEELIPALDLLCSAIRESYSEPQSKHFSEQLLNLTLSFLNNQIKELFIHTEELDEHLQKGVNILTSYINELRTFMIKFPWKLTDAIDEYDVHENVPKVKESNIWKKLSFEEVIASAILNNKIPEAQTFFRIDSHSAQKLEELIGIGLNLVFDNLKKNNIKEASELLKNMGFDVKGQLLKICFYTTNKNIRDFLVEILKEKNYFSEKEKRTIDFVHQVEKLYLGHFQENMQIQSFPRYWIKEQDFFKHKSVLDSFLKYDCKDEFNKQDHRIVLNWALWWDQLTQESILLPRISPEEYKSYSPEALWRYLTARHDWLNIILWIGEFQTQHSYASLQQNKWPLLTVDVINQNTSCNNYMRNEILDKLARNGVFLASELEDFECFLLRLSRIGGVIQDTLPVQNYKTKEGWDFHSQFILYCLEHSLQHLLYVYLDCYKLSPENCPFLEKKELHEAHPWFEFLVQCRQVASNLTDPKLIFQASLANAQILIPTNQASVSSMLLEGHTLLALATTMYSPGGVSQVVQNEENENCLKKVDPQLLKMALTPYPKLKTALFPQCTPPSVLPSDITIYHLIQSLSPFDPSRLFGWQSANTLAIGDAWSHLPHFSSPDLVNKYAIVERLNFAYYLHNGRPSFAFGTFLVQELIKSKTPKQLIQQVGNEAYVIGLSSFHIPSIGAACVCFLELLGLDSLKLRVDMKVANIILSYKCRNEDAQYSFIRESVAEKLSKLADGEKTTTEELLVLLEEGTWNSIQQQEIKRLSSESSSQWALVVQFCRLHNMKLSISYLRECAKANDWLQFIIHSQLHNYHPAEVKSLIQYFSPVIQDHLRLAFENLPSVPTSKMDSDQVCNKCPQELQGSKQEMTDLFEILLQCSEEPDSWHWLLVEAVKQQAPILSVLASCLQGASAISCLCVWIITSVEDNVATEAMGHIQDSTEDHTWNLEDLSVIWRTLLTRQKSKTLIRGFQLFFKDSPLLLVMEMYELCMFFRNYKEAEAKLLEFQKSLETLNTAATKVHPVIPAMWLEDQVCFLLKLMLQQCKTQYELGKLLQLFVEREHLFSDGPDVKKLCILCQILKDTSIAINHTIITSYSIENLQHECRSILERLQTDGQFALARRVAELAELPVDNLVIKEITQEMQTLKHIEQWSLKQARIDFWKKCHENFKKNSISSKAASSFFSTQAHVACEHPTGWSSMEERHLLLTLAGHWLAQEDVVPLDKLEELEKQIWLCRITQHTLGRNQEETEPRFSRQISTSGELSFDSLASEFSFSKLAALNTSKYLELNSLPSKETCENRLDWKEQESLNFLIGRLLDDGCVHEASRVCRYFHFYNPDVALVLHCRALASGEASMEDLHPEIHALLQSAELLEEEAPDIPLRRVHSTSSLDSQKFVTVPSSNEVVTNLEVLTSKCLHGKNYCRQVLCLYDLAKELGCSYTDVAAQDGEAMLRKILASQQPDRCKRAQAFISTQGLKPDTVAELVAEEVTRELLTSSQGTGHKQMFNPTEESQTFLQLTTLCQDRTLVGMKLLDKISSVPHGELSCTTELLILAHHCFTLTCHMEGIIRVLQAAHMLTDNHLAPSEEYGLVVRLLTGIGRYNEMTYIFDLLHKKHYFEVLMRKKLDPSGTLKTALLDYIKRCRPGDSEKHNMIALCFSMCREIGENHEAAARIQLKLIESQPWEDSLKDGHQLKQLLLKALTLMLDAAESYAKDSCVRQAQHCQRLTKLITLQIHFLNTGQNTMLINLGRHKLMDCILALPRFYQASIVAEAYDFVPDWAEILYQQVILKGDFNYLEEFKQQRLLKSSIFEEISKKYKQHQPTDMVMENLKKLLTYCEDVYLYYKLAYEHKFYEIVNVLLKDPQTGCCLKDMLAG
Sequence of UniProt Q9H668 (Q9H668 whole entry, looked up): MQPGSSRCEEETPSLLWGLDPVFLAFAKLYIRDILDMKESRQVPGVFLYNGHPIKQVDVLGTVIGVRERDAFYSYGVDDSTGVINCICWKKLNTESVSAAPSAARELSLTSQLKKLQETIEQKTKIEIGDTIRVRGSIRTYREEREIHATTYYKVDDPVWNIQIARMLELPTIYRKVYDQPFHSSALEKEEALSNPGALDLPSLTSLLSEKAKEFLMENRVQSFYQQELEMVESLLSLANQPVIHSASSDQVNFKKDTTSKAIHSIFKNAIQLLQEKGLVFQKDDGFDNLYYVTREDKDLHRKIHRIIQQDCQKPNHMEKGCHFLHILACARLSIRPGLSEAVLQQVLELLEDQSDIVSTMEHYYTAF
Sequence of UniProt O43805 (O43805 whole entry, looked up): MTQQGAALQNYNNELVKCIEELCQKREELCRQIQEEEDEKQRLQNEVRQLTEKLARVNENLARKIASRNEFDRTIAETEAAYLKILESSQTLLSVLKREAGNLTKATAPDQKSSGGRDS

Row | Target | log2 fold change (alvocidib) | log2 fold change (Tubastatin A) | log2 fold change [1] | log2 fold change (defactinib) | log2 fold change [2] | log2 fold change (encorafenib) | log2 fold change [3] | log2 fold change (alisertib) | log2 fold change [4] | log2 fold change (gefitinib)
1 | SPG11 (UniProt Q96JI7) | 0.161 | -0.129 | -0.058 | -0.015 | -0.003 | 0.049 | 0.088 | -0.041 | 0.07 | -0.024
2 | SRP54 (UniProt P61011) | -0.023 | 0.01 | -0.011 | 0.035 | 0.023 | 0.067 | 0.011 | 0.055 | 0.043 | -0.025
3 | SKA2 (UniProt Q8WVK7) | 0.003 | -0.119 | -0.077 | -0.014 | -0.02 | 0.032 | -0.001 | 0.036 | -0.009 | 0.006
4 | SMAD9 (UniProt O15198) | 0.008 | -0.075 | 0.089 | -0.081 | 0.011 | 0.014 | -0.014 | 0.052 | 0.047 | -0.028
5 | TARDBP (UniProt Q13148) | -0.006 | -0.318 (active) | -0.044 | 0 | -0.139 | 0.181 | 0.137 | 0.012 | -0.004 | 0.06
6 | STK24 (UniProt B4DR80) | -0.029 | 0.02 | -0.022 | 0.11 | -0.008 | -0.012 | -0.039 | -0.037 | 0.078 | -0.052
7 | SRRT (UniProt Q9BXP5) | 0.014 | -0.195 | 0.008 | -0.013 | -0.02 | 0.024 | 0.202 | 0.03 | -0.01 | 0.009
8 | STOML2 (UniProt Q9UJZ1) | -0.017 | 0.095 | -0.009 | 0.017 | 0.022 | -0.007 | -0.055 | -0.004 | 0.052 | 0.08
9 | SYNRG (UniProt Q9UMZ2) | 0.026 | -0.016 | -0.021 | 0.015 | 0.002 | -0.004 | 0.024 | 0.033 | 0.003 | -0.006
10 | SMG7 (UniProt Q92540) | -0.003 | 0.008 | 0.018 | 0.076 | -0.017 | 0.025 | 0.202 | 0.015 | 0.132 | 0.032
11 | SSNA1 (UniProt O43805) | 0.016 | 0.038 | 0.043 | -0.036 | 0.109 | 0.023 | -0.115 | 0.027 | -0.014 | 0.013
12 | SORBS3 (UniProt O60504) | 0 | -0.095 | 0.032 | -0.062 | 0.059 | 0.02 | -0.143 |  | 0.065 | 
13 | STN1 (UniProt Q9H668) | -0.078 | -0.032 | 0.173 | 0.016 |  | 0.024 | -0.149 | -0.026 | -0.562 (active) | 0.053
14 | SPR (UniProt P35270) | 0.164 | -0.1 | 0.071 | 0.019 | 0.01 | -0.097 | 0.22 | 0.163 | -0.017 | -0.013
15 | SH3BP2 isoform 4 (UniProt P78314) | -0.023 | 0.026 | 0.03 | -0.054 | 0.099 |  |  |  | 0.053 | 
16 | SLC25A25 isoform 3 (UniProt Q6KCM7) | 0.014 | 0.015 | 0.007 | 0.029 | 0.003 | 0.035 | 0.012 | -0.011 | 0.025 | 0.037

Row | Target | log2 fold change (alvocidib) | log2 fold change (Tubastatin A) | log2 fold change [1] | log2 fold change (defactinib) | log2 fold change [2] | log2 fold change (encorafenib) | log2 fold change [3] | log2 fold change (alisertib) | log2 fold change [4] | log2 fold change (gefitinib)
17 | SPIRE1 (UniProt Q08AE8) | -0.101 | 0.02 | 0.038 | -0.024 | 0.084 | -0.046 | -0.036 | 0.02 | 0.076 | 0.049
18 | SYK (UniProt P43405) | -0.142 | -0.015 | -0.009 | -0.105 | 0.115 | 0.01 | 0.154 |  | 0.11 | -0.004
19 | SSX5 isoform 2 (UniProt O60225) | -0.096 | -0.015 | 0.038 | -0.026 |  | -0.082 | -0.271 | -0.172 | -0.002 | 0.005
20 | SNUPN (UniProt O95149) | 0.012 | 0.028 | -0.173 | -0.066 |  | 0.006 | 0.155 | -0.007 | -0.009 | 0.076
21 | SOX5 (UniProt P35711) | 0.048 | -0.113 | -0.219 | 0.017 | 0.074 | 0.034 | -0.025 |  | -0.104 | 
22 | SMC6 (UniProt Q96SB8) | -0.017 | -0.087 | 0.049 | -0.003 | -0.004 | -0.02 | 0.045 | -0.018 | -0.013 | 0.007
23 | SMG6 (UniProt Q86US8) | -0.067 | -0.062 | -0.112 | -0.027 | -0.059 | 0.148 | -0.01 | -0.044 | 0.008 | -0.069
24 | STK11IP (UniProt Q8N1F8) | 0.013 | -0.005 | -0.025 | 0.041 | -0.014 | 0.053 | 0.062 | -0.026 | 0.025 | 0.069
25 | SNAP23 isoform 2 (UniProt O00161) | -0.323 | -0.202 | 0.029 | -0.118 |  | -0.295 | 0.071 | -0.15 | -0.152 | 0.016
26 | SNCA (UniProt P37840) | -0.094 | 0.172 | 0.028 | -0.019 | 0.269 | -0.026 | 0.204 | -0.021 | 0.117 | 0.089
27 | SLC25A44 (UniProt Q96H78) | -0.05 | 0.007 | -0.221 | 0.064 | 0.14 | 0.015 | -0.013 |  | 0.099 | 
28 | SPPL2A (UniProt Q8TCT8) | 0.013 | 0.107 | 0.103 | -0.054 |  | 0.124 | -0.063 |  | 0.099 | 
29 | STAR (UniProt P49675) | -0.024 | 0.448 (active) | 0.073 | 0.034 | 0.005 | -0.052 | 0.063 | 0.133 |  | -0.056
30 | SLC25A17 (UniProt O43808) | -0.216 | 0.094 | 0.007 | -0.036 | 0.006 | 0.004 | -0.009 | 0.019 | -0.011 | 0.026
31 | STK4 (UniProt Q13043) | 0.011 | -0.095 | 0.365 | 0.231 | 0 | -0.073 | -0.055 | 0.051 | 0.257 | 0.002
32 | STK25 (UniProt O00506) | -0.016 | -0.093 | 0.023 | 0.147 | -0.023 | 0.025 | -0.04 | -0.007 | 0.036 | -0.065
